Source: the supplement of paper PMC9588786
± gives the standard deviation of the averaged measurements.
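Also: viability read as CCK-8 absorbance at 450 nm in cells co-exposed to the GPX4 inhibitor RSL3, relative to a 0.01% DMSO vehicle control.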

These compounds were tested on HT-1080 (assay: relative cell viability with RSL3 co-treatment (fraction of control); higher = stronger protection from RSL3-induced ferroptosis (higher viability)). Settings: 10 µM.
With `O=C1NCCc2[nH]c(-c3ccncc3)cc21` the relative cell viability was 0.69 ± 0.04.
`COC(=O)Nc1ccc(-c2nc(N3CCOCC3)c3cnn(C4CCN(C(=O)OC)CC4)c3n2)cc1` showed a relative cell viability of 0.547 ± 0.18.
`Cc1ccc(S(=O)(=O)/C=C/C#N)cc1` showed a relative cell viability of 0.463 ± 0.042.
